Compound activity (PubChem BioAssay)
Shiga inhibitor: blocks Shiga toxin action in Vero cells; hit rate 9.2% among 290,000; inhibition, % at 38.7 µM; Vero cells, Shiga toxin protein synthesis inhibition reporter; in the data active = inhibition mostly above about 28%, no sharp cut-off; inactive = mostly below about 43%; note: 0% is about no effect
MARV entry inh: blocks Marburg virus binding to or entry into cells | Marburg virus pseudotyped entry inhibition, cell reporter | Potency, µM (highest dose often 37.8 µM), for inactives: top-dose activity change, negative = inhibition, actives largely listed as inhibitors | hit rate 1.8% among 300,000 | AID 540276; calls by dose curve; tested in HEK293 cells; note: potency is the fitted concentration of half-maximal effect; % is set by controls: 0 for no effect and ±100 for the full control effect
CHX counter: counter-screen for Shiga toxin inhibitors: cycloheximide protein synthesis inhibition. cell reporter, cycloheximide protein synthesis inhibition counterscreen. AID 2314. max response, %. hit rate 12% among 300,000; in the data active = max response mostly above about 13%, no sharp cut-off; inactive = mostly below about 14%; note: read at 38.3 µM for the half of the compounds with a filed dose; 0% is about no effect
Lassa entry inh: inhibitors of Lassa virus binding or cell entry; Lassa virus pseudotype entry inhibition, cell reporter; Potency, µM (doses to about 37.9 µM), inactives show at the top dose activity change, negative = inhibition, actives largely listed as inhibitors; hit rate 1.2% among 300,000; calls by dose curve; tested in HEK293 cells; note: potency is the fitted concentration of half-maximal effect; % is set by controls: 0 for no effect and ±100 for the full control effect; nearly all actives have a fitted effect of over 50% in size
* marks the source's active call; other numbers are inactive results; ? = inconclusive; . = no result given; ! = not confirmed by another sample; [ ] = remark or other dose. Only some compounds are listed: those with a hit (about 12% of all), similar ones and a draw of the others.

SMILES	Shiga inhibitor	MARV entry inh	CHX counter	Lassa entry inh
COc1ccccc1NS(=O)(=O)c1cccc(NC(=O)c2ccc3ccccc3n2)c1	76.3	?	17.2*	?
Cc1ccc(C2(C)CC(C)(C)N(C(=O)CSc3nnc(C)s3)c3ccccc32)cc1 (stereo not drawn)	-10.9	?	1.0	7.94µM*
O=C(c1ccccc1)c1ccc(N2CCOCC2)c(F)c1	131.4*	-15.2%	20.5*	?
Cc1ccc(Nc2nc(CSc3nnc(-c4cccnc4)n3-c3ccccc3C)cs2)cc1	41.1	?	23.6*	?
N=Nc1c(O)n(CC(=O)Nc2ccccc2)c2ccccc12	-6.9	.	4.9	.
CCOc1ccccc1NC(=O)C1CCN(c2nc(-c3ccc(OC)cc3)no2)CC1	-1.9	.	-2.5	.
CC(=O)Nc1ccc(NC(=O)CCc2c(C)noc2C)cc1	.	3.3%	.	1.3%
NC(=O)Cc1ccc(C(=O)CSc2nnc(-c3ccncc3)n2C2CC2)s1	.	8.0%[46.1 µM]	.	2.9%[46.1 µM]
COCCN(C(=O)c1cc2c(s1)CCC2)c1c(N)n(CC(C)C)c(=O)[nH]c1=O	.	7.1%	.	1.1%
Cc1cnc(NC(=O)CSc2ccccc2)s1	40.6	14.4%	30.0*	11.4%
CCC(=NCC1CCCO1)c1c(O)n(Cc2ccccc2)c(=O)[nH]c1=O (stereo not drawn)	-2.5	12.8%	-4.5	1.64µM*
Cc1nc(-c2ccc(Cl)cc2)sc1C1(C)CC(c2ccc(OC(F)(F)F)cc2)=NO1 (stereo not drawn)	7.9	.	-0.5	.
COc1cc(C2C(N3C(=O)c4ccccc4C3=O)C(=O)N2c2cccc(C)c2)cc(OC)c1OC (stereo not drawn)	10.5	-0.1%	4.1	3.5%
O=C(CCS(=O)(=O)Cc1ccccc1F)NCc1ccccc1Cl	-12.3	3.1%[46.1 µM]	2.4	-4.0%[46.1 µM]
Cc1nn2c(N3CCN(C)CC3)cc(C(C)(C)C)nc2c1-c1ccccc1	-5.5	10µM*	7.4	?
O=C1CC(C2CCCO2)C(=O)N1c1ccccc1 (stereo not drawn)	8.6	5.6%	-2.5	23.9%
Cc1cccc(/C=N/Nc2nncc3ccccc23)c1	47.3*	?	24.1*	?
O=C(O)c1ccccc1C(=O)NNc1ccc(Cl)cc1	49.2*	1.1%	11.4*	-2.7%
Clc1ccc(CNc2nc(CN3CCOCC3)nc3scc(-c4ccccc4)c23)cc1	-2.4	20µM*	0.8	?
O=Cc1c[nH]c2ccc(NC(=O)OCc3ccccc3)cc12	.	12.6µM*	.	?
COc1ccccc1C(=O)N/N=C(\C)CC(=O)Nc1ccc(Nc2ccccc2)cc1	25.0	-7.1%[46.1 µM]	11.8	.
O=C(N1CCCCC1)C1(S(=O)(=O)c2ccccc2)CC=CC1	9.8	.	16.7*	.
CCOc1ccc(-c2cc(C(=O)N3CCC(C)CC3)c3ccccc3n2)cc1	.	16.2%	.	29.9%
CC1CCCCN1C(=O)CCS(=O)(=O)c1cccc2nonc12 (stereo not drawn)	29.3	?	34.2	11.6%
O=C(OCN1C(=O)c2ccccc2C1=O)c1ccc2c(=O)n3c(nc2c1)CCC3	.	2.0%	.	.
SMILES	Shiga inhibitor	MARV entry inh	CHX counter	Lassa entry inh
Cc1ccccc1-n1c(SCC(=O)O)nc2sc3c(c2c1=O)CCCC3	2.4	15.1%[46.1 µM]	-9.2	24.9%[46.1 µM]
Nc1ccccc1C(=O)Nc1cccc2ccccc12	35.8*	.	35.3*	.
Cc1cccc(N2CCN(C(=O)/C=C/c3cccs3)CC2)c1C	64.2*	?	43.5*	?
Cc1ccc(S(=O)(=O)N2CCOCC2)cc1C(=O)Nc1ccc2c(c1)CCC2	13.9	3.2%	10.3	-0.5%
Cc1ccc(Cn2c(=O)c3ccccc3n3c(-c4cccc(O)c4)nnc23)cc1	.	23.0%[46.1 µM]	.	28.3%[46.1 µM]
Nc1c(C(=O)N2CCOCC2)sc2nc3c(cc12)CCC3	68.4*	.	26.2*	.
O=C(Nc1ccccc1C(=O)N/N=C/c1ccco1)c1ccc(Cl)cc1	75.9*	3.7%	18.7*	3.5%
CC(C)(C)OC(=O)N1CCCC1C(=O)NC1COC2CC(n3cc(F)c(=O)[nH]c3=O)OC12 (stereo not drawn)	-2.7	.	3.7	.
Cc1cc(C(=O)CSc2nnc(-c3cccs3)o2)c(C)n1-c1ccccc1	77.1*	?	12.1*	-18.1%
CC(C)c1onc(C(=O)NCc2ccccc2)c1[N+](=O)[O-]	40.9*	?	22.7*	5.6%
CCCn1c(C)cc(C(=O)COC(=O)c2ccc[nH]c2=O)c1C	45*	?	29*	?
Cc1ccc(NC(=O)Nc2ccc3c(c2)N(C)C(=O)CS3)nc1	42.6	-29.7%	-1.4	-20.1%
Cc1[nH]c2ccccc2c1/C=N/Nc1cccc(C(=O)O)c1	128.1*	.	61.4*	.
COc1cccc(C(=O)CSc2nnc(-c3cccs3)o2)c1	14.6	0.1%	-1.8	9.0%
O=S(=O)(Cc1nc2ccccc2s1)c1ccccc1	51.9*	-3.5%	27.4*	-12.1%
Cn1c(=O)[nH]c(=O)c2c1nc1n(CCO)c(-c3ccccc3)cn21	.	.	.	18.3%[46.1 µM]
CCCCn1c(N)c(-c2nc3ccccc3s2)c2c([N+](=O)[O-])nn(CC)c(=O)c21	-4.2	?	1.3	?
CCOC(=O)CSc1nc(C)c2cc(OC)ccc2n1	71.9*	22.9%	45.9*	?
O=C(COc1ccccc1)OCC(=O)c1c[nH]c2ccccc12	.	10.3%	.	5.3%
COc1ccc(-n2c(=O)c(CCC(=O)N(C)Cc3ccccc3C)nc3ccccc32)cc1	-4.4	0.0%	-1.8	.
Cc1ccc(SCC(=O)N2CCCC2)cc1	124.0*	0.7%	23.5*	15.5%
O=C(CC(SCc1ccco1)c1ccc(O)cc1)c1cccs1 (stereo not drawn)	115.3*	-2.5%	37.2*	14.7%
Cc1ccc(NC(=S)NCCN(C2CCCCC2)C2CCCC2)cc1	14.5	.	-3.4	.
O=C(NNC(=O)C1CC=CCC1C(=O)O)c1ccc(Cl)cc1 (stereo not drawn)	-4.8	18.5%[46.1 µM]	3.2	0.7%
O=C1/C(=C/c2ccccc2)CCC1C1CCCC1 (stereo not drawn)	76.1*	?	39.8*	?
SMILES	Shiga inhibitor	MARV entry inh	CHX counter	Lassa entry inh
CN1C2CCC1/C(=C\c1ccccc1)C(=O)/C2=C\c1ccccc1	-8.5	14.6µM*	14.7	?
CCOc1ccc(/C=C2\CCC(C3CCCC3)C2=O)cc1OC (stereo not drawn)	29.9	.	7.5	.
CCOc1ccccc1/C=N/NC(=O)c1c(C)nc2ccc(Br)cn12	-3.0	.	-3.6	.
COc1cccc2c1nc(C)c1cc(C)oc12	40.0	-2.5%	36.3*	-3.6%
CCn1c(SCC(=O)N2CCCCC2C)nc2ccsc2c1=O (stereo not drawn)	-6.4	?	-1.6	-24.4%
O=C(Nc1ccc2ccccc2c1)c1cnccn1	84.8*	?	28.9*	?
Cc1c(C(=O)c2ccccc2)oc2ccc3ccccc3c12	105.7*	?	50.7*	?
Cn1c2c(c(=O)n(C)c1=O)C(C(F)(F)F)(C(F)(F)F)N=C(C1CCCCC1)N2	-21.4	?	-5.1	?
